# Experimental data: PubChem BioAssay (NCATS)
# A number with no mark means an inactive call. Results filed as inconclusive are left out. Activity calls are given as the source filed them. Calls come from the whole dose curve; as a rule, active = well fitted curve in the direction sought with a large enough effect; inconclusive = small, poorly fitted or top-dose-only effect, or another doubt; inactive = no such curve, though single readings can be large; an effect the other way counts as inactive or inconclusive.
# Target: Nuclear receptor ROR-gamma (Homo sapiens) (UniProt P51449)
# Sequence (P51449 whole entry, looked up): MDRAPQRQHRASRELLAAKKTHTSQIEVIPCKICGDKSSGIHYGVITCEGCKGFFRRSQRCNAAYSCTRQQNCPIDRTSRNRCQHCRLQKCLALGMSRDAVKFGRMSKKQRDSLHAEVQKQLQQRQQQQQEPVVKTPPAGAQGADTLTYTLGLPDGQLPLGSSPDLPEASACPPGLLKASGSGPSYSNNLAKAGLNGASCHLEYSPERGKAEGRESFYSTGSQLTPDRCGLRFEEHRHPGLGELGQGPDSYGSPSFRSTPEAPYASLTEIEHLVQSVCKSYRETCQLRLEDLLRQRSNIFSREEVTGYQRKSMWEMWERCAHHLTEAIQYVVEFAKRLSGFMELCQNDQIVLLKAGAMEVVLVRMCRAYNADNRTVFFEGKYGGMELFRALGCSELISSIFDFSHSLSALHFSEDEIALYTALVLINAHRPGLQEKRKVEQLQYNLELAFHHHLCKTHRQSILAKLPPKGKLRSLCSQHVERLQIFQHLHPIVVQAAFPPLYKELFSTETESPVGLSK
# Assay: qHTS assay for small molecule antagonists of the retinoid-related orphan receptor gamma (ROR-gamma) signaling pathway (AID 651802); note: nearly all actives have a fitted effect of over 60% in size; note: potency is the fitted concentration of half-maximal effect;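 for activity change, negative = inhibition: CHO cells with doxycycline-induced ROR-gamma expression; luciferase reporter luminescence driven by ROR response element; % is set by controls: 0 for no effect and ±100 for the full control effect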
# Details: ROR-gamma antagonist cell reporter assay; series mostly up to 92.2 µM; activity change, negative = inhibition: at the top concentration
# In short: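 Luciferase read-out: ONE-Glo luminescence after 30 min at room temperature, following 16hr doxycycline induction at 37C, 5% CO2 of CHO cells with TET-inducible ROR and RORE-LUC reporter; decreased luminescence = reduced reporter activity.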
Structure (SMILES),"activity change, negative = inhibition [%]",Potency
O=C(O)c1cc(O)c(O)c(O)c1,-5.22,–
CN(C)c1ccc(N=NS(=O)(=O)O)cc1,–,5.96 µM (active)
Nc1ccc([N+](=O)[O-])cc1O,-25.3,–
NCCO,5.81,–
O=C(O)/C=C\C(=O)O,-15.2,–
Nc1ccc(O)c(C(=O)O)c1,5.17,–
C#C[C@]1(O)CC[C@H]2[C@@H]3CCc4cc(O)ccc4[C@H]3CC[C@@]21C,–,33.5 µM (active)
S=c1[nH]c2ccccc2s1,-3.24,–
c1cnc2c(c1)ccc1cccnc12,–,2.37 µM (active)
c1ccc2sc(SSc3nc4ccccc4s3)nc2c1,7.75,–
N=C1N=C(N)c2cc3ccccc3cc21,–,59.6 µM (active)
CCCCCCCCCCCCCCCCCC(=O)O,-31.9,–
CC(C)NCC(O)COc1cccc2ccccc12 (centres undefined),-6.24,–
CN(C)CCC(c1ccc(Cl)cc1)c1ccccn1 (centres undefined),-0.196,–
CCCOC(=O)c1ccc(O)cc1,–,inactive

# Tested on: not listed separately
# Assay: qHTS for compounds that reverse cellular toxicity of Amyloid beta (A-beta) peptide in yeast: LOPAC Validation Assay (AID 720559);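 note: plate controls were DMSO for no effect and equimolar ferric chloride plus clioquinol rescue for full effect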
# Details: yeast expressing A-beta; Potency: rescue of growth toxicity; series mostly up to 46.1 µM; growth rescue, positive = activation: at the top concentration
# In short: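 Yeast cells expressing toxic A-beta were combined with pinned compounds in growth medium and incubated 48 hr at 30 C. Growth was read as absorbance at 600 nm and normalized to DMSO and to an equimolar FeCl3/clioquinol positive control.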
row,Structure (SMILES),"growth rescue, positive = activation [%]"
1,CN1CC(=O)N/C1=N/C(=O)Nc1cccc(Cl)c1,-8.62
2,c1cnc2c(c1)ccc1cccnc12,-47.9
3,CC(C)NCC(O)COc1cccc2ccccc12 (centres undefined),-4.7
4,CN1CCC[C@H]1c1cccnc1,-6.31
5,CN(C)CCC(c1ccc(Cl)cc1)c1ccccn1 (centres undefined),-2.85
6,Oc1ccccc1O,-3.25
7,O=C(Nc1ccccc1)c1cc([N+](=O)[O-])ccc1Cl,-2.31

# Tested on: not listed separately
# Assay: qHTS for Activators of Parkin Expression: LOPAC Validation Assay (NLuc Reporter) (AID 720572)
# Details: Parkin promoter NanoLuc reporter cells, luminescence; series mostly up to 46.1 µM; activation: at the top concentration
# In short: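 Compound effects on Parkin promoter activity were measured as NanoLuc luminescence after 24 h at 37 C. The neuronal reporter line also carried FLuc, which was read first. LOPAC compounds were tested at 7 concentrations, with normalization to DMSO (0%) and positive control (100%).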
row,Structure (SMILES),activation [%]
1,CN1CC(=O)N/C1=N/C(=O)Nc1cccc(Cl)c1,-7.35
2,c1cnc2c(c1)ccc1cccnc12,4.97
3,CC(C)NCC(O)COc1cccc2ccccc12 (centres undefined),0.948
4,CN1CCC[C@H]1c1cccnc1,1.81
5,CN(C)CCC(c1ccc(Cl)cc1)c1ccccn1 (centres undefined),-6.04
6,Oc1ccccc1O,-12.2
7,O=C(Nc1ccccc1)c1cc([N+](=O)[O-])ccc1Cl,-2.08
